# Source: PubChem (National Center for Advancing Translational Sciences (NCATS))
# CHX counter – Cycloheximide Counterscreen for Small Molecule Inhibitors of Shiga Toxin | cell reporter, cycloheximide protein synthesis inhibition counterscreen | max response, % | 300,000 tested, 12% active | AID 2314, 2010; in the data active means max response mostly above about 13%, no sharp cut-off; inactive means mostly below about 14%; further: read at 38.3 µM for the half of the compounds with a filed dose
# Shiga inhibitor – A qHTS for Small Molecule Inhibitors of Shiga Toxin. Vero cells, Shiga toxin protein synthesis inhibition reporter. inhibition, % at 38.7 µM. 290,000 tested, 9.2% active. AID 2315, 2010; in the data active means inhibition mostly above about 28%, no sharp cut-off; inactive means mostly below about 43%
# Pf growth 96h – Primary qHTS for delayed death inhibitors of the malarial parasite plastid, 96 hour incubation; P. falciparum luciferase reporter growth, 96 h; Potency, µM (doses to about 28.7 µM), most hits filed as inhibitors; 320,000 tested, 6.9% active
#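 Two-generation exposure (96 h) targets delayed-death phenotype. Reporter parasites carrying integrated firefly luciferase, in red cells at 2% hematocrit and 0.05% parasitemia final, kept at 37 C, 5% CO2; luminescence loss indicates inhibition.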
# Pf growth 48h – Primary qHTS for delayed death inhibitors of the malarial parasite plastid, 48 hour incubation; Potency, µM (titrated, usually from 28.7 µM), most hits filed as inhibitors; P. falciparum luciferase growth in erythrocytes, 48 h; 310,000 tested, 5.9% active
#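 Growth was read as firefly luciferase luminescence after a 48 h, 37 C, 5% CO2 exposure of compounds to reporter-bearing P. falciparum cultures (0.1% parasitemia, 2% hematocrit final) in Albumax-supplemented RPMI 1640.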
# HCMV inh – qHTS Assay for inhibitors of the human cytomegalovirus (HCMV); HFF cells, HCMV-luciferase reporter, 72 h; hits give low values; activity change, negative = inhibition, % at 57.5 µM; 410,000 tested, 4.5% active; in the data active means activity change below about -60%; inconclusive means no clear call, values can overlap the other calls; inactive means above about -39%
#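 Steps: HFFs plated, 16 h 37C; compounds added; HCMV-luciferase added to MOI 1 PFU/cell; 72 h 37C; OneGlo reagent, 5 min room temperature; luminescence read, normalized to controls.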
# Numbers stand for hits; – = inactive; ? = inconclusive; · = no result shown; [ ] = remark or other dose. Only some compounds are listed: those with a hit (about 20% of all), similar ones and a draw of the others. Unless noted, the call rests on the fitted dose curve; in most records, active means well fitted inhibition curve with a large enough effect; inconclusive means small, poorly fitted or top-dose-only effect, or another doubt; inactive means no such curve, though single readings can be large or run the other way.
SMILES,CHX counter,Shiga inhibitor,Pf growth 96h,Pf growth 48h,HCMV inh
COc1cc(/C=C/C(=O)NC2CCCCC2)cc(OC)c1OC,–,–,?,–,–
COC(=O)c1ccc(CSc2nnc(Nc3ccc(OC)cc3)s2)o1,–,–,?,–,–
O=C1c2ccccc2NC(c2ccc(Br)s2)N1O (centres undefined),·,·,·,·,-75
CCOc1ccc(NC(=O)CN2C(=O)C3CC=CCC3C2=O)cc1 (centres undefined),27,–,–,–,–
Cc1ccc(C)c(C(O)c2ncc(-c3ccccc3Cl)[nH]2)c1 (centres undefined),·,·,·,·,–
O=C(NCc1ccc(F)cc1)c1ccc(N2CCc3ccccc32)c([N+](=O)[O-])c1,–,–,?,?,?
Cc1ccc(C(=O)NC2=NCCS2)cc1Cl,37.6,44.5,–,–,·
Cc1cc(OCC(=O)N2C[C@H]3C[C@@H](C2)c2cccc(=O)n2C3)c2c(C)c(C)c(=O)oc2c1,–,–,–,–,–
O=C(OCc1cc(=O)n2c(n1)sc1ccccc12)c1ccc(O)cc1O,–,–,–[5.75 µM],–,–
CCOC(=O)N1CCN(C(=O)c2ccc(Cn3c(=S)[nH]c4ccc(Br)cc4c3=O)cc2)CC1,–,–,3.7µM,12µM,-95
O=C(CSc1ncn(-c2ccccc2)n1)N1CCc2ccccc21,–,–,10µM,–,–
CCCCS/C(N)=N/N=C/c1cc(C)ccc1O,44,82,·,–,–
COc1ccccc1C(=O)Nc1ccccc1N1CCN(C(=O)c2ccc(Cl)cc2)CC1,–,–,?,8.3µM,–
O=C(NCC(=O)N(Cc1ccccc1)C(C(=O)NC1CCCC1)c1ccncc1)c1ccco1 (centres undefined),20,–,?,?,–
CCN1CCN(c2ccc(NC(=O)c3ccc(F)cc3)cc2Cl)CC1,30,43,–,?,–
CC(C)(C)C(=O)NNC(=O)CCCOc1ccc(Cl)cc1Cl,–,–,?,–,–
CCCc1ccc(S(=O)(=O)N2CCC(c3nnnn3-c3ccc(OC)cc3)CC2)cc1,·,·,·,·,–
O=C(CSc1ncn[nH]1)N/N=C/c1ccc(C(F)(F)F)cc1,–,–,–,–,–
CCc1ccc(NC(=O)C[n+]2cc(-c3ccc(C)cc3)n3c2CCC3)cc1,–,–,1.5µM,2.9µM,–
O=C(Cn1cccc1)N1CCN(C(c2ccccc2)c2ccccc2)CC1,–,–,–,?,–
Cc1cc(C)n2c(SCCC(C)C)nnc2n1,19,–,?,–,–
CCOC(=O)c1cccc(NC(=O)c2ccc3c(c2)C(=O)N(CC2CCCO2)C3=O)c1 (centres undefined),–,–,–,–,–
O=C(NCC(=O)N(Cc1ccccc1)C(C(=O)NC1CCCC1)c1ccco1)c1ccco1 (centres undefined),–,–,5.2µM,–,–
Cn1ccc(C(=O)N/N=C/c2cccnc2)n1,18,45,–,–,–
O=C(Oc1ccccc1/C=C\C(=O)c1cc2ccccc2o1)c1ccccc1,35,90,–,–,–
SMILES,CHX counter,Shiga inhibitor,Pf growth 96h,Pf growth 48h,HCMV inh
Brc1ccc(-c2nc(-c3ccccc3)no2)o1,59,104,·,–,–
CCN(CC)C(=O)C1CCN(Cc2ccc(OCc3ccccc3)cc2)CC1,–,–,?,–,–
O=C1/C(=C/N(C(=O)c2ccco2)c2ccc(Cl)cc2)Sc2ccccc21,39,91,–,–,·
CCCCSc1nc2sc3c(c2c(=O)n1-c1ccccc1)CCN(C)C3,–,–,4.1µM,5.2µM,–
CCOC(=O)Cn1cnc2c(nnn2-c2ccc(C)cc2)c1=O,–,–,–,–,-73.5
O=C(CCCc1nc(-c2ccccc2)no1)NC1CCCC1,–,–,–,–,–
CC[N+]1=C(C)C(C)(C)c2cc(C)ccc21,–,–,–,?,-94
O=C(COC(=O)c1cc(S(=O)(=O)N2CCCC2)ccc1O)Nc1ccccc1Br,·,·,·,·,–
CCCCC1=NN(C(=O)c2cocc2C)C(O)(C(F)(F)F)C1 (centres undefined),20.4,32.3,–,–,–
Cn1c(=O)c2c(SCc3ccccn3)nc(CC(C)(C)C)nc2n(C)c1=O,–,–,?,11.7µM,–
CCOC(=O)NCc1ccccc1,–,–,–,–,·
COc1ccc(Cl)cc1NC(=O)CN(C)S(=O)(=O)c1ccc2c(c1)CCCN2C(C)=O,·,·,·,·,–
COCCNC(=O)C1(C)CCCN(C(=O)c2cccc(C#N)c2)C1 (centres undefined),·,·,·,·,–
COc1cc(CN2CCC(C(=O)NCCC(C)C)CC2)ccc1OCc1ccccc1,25,101,–,–,–
CCCCCOC(=O)Nc1nnc(CCCCC)s1,–,–,·,–,–
COc1ccc(-c2nc(C)c(CCNC(=O)c3ccc(F)c(F)c3)s2)cc1,·,·,·,·,–
O=c1[nH]c(Cc2ccccc2)nc2ccccc12,–,–,–,–,–
Cc1ccc(Oc2ccc(NC(=O)Cn3ccsc3=N)cc2)cc1,–,–,·,10µM,–
COc1ccccc1/C=C/C(=O)NCc1ccccn1,–,–,–,–,–
FC(F)(F)c1cccc(NCc2cn3cccnc3n2)c1,–,–,?,–,·
COc1ccc(C(C(=O)NC(C)(C)C)n2c(-c3ccc(=O)[nH]c3)nc3ccccc32)cc1 (centres undefined),·,·,·,·,-86
O=C(N/N=C\c1ccc(CNS(=O)(=O)c2ccccc2)o1)C(=O)Nc1ccc(F)cc1,14.0,–,–,–,–
Cc1cccc(S(=O)(=O)N(C)C[C@H]2OCc3cnnn3CCCC(=O)N([C@H](C)CO)C[C@H]2C)c1,·,·,·,·,–
CCOC(=O)c1cccc(NC(=O)c2sc3nc[nH]c(=O)c3c2C)c1,·,·,·,·,–
COc1ccc(/C(O)=C2\C(=O)C(=O)N(c3cc(C)on3)C2c2cccc(OC)c2OC)cc1C (centres undefined),–,–,–,?,–
SMILES,CHX counter,Shiga inhibitor,Pf growth 96h,Pf growth 48h,HCMV inh
CC1(c2ccc([N+](=O)[O-])c(CS(=O)(=O)c3ccccc3)c2)OCCO1,–,–,–,–,–
COc1cc(Cl)c(NS(=O)(=O)c2ccc3c(c2)CC(C)N3C(=O)C2CCC2)c(OC)c1 (centres undefined),·,·,·,·,-86
Cc1nn(Cc2ccc(C(=O)n3cccn3)o2)c(C)c1Br,–,–,–,–,–
Cc1ccccc1NS(=O)(=O)c1ccc(N2CCCC2=O)cc1,–,–,?,–,–
O=C1COc2ccc(C(=O)CSc3nc4ccccc4c(=O)n3-c3ccc(Cl)c(Cl)c3)cc2N1,–,–,?,10.4µM,-80.8
COc1cc(N/N=C/c2ccccc2O)ncn1,28,33,?,?,-103
COc1ccc(NC(=S)N(CCN(C)C)C(C)c2ccco2)cc1 (centres undefined),–,–,?,–,-62
COc1ccc(Oc2nc(-c3cccnc3)nc3ccccc23)cc1,–,–,?,?,–
CC(=O)Nc1cccc(NC(=O)CCc2ccccc2)c1,–,138.5,·,–,–
CC(=O)N1N=C(c2ccc(C)cc2)OC1c1ccc(Br)cc1 (centres undefined),17.4,–,–,–,–
OC(CN1CCN(c2ccccn2)CC1)Cn1c2ccccc2c2ccccc21 (centres undefined),–,–,1.9µM,?,–
CN(Cc1ccccc1)C(=O)CC(c1ccccc1)c1cc(Cl)ccc1O (centres undefined),–,–,10µM,?,–
Cc1cc(Cl)ccc1N(CC(=O)NCCSCc1ccco1)S(C)(=O)=O,–,–,–,–,–
CC(C)c1ccc2oc(-c3ccc(NC(=O)c4ncn[nH]4)cc3)nc2c1,49,86,1.7µM,?,–
Cc1cc(NC(=O)C(C)Sc2nc(-c3cccs3)nc3ccccc23)no1 (centres undefined),·,·,?,?,–
COc1ccc(O[C@H]2C=C[C@@H](c3ccccc3)O[C@@H]2COC(=O)CC/C(C)=N/OC[C@@H](O)COCc2ccco2)cc1,–,–,?,?,·
